KB-V1 MDR tox = qHTS assay for MDR1-selective chemotherapeutics: Primary screen using the drug-selected MDR subline cells KB-V1. AID 1347076, 2019. KB-V1 MDR cells viability, CellTiter-Glo, 72 h. 3.4% of 400,000 active. Potency, µM (doses to about 46.1 µM), actives largely listed as cytotoxic; note: nearly all actives have a fitted effect of over 60% in size
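Cells of the MDR subline KB-V1 are plated, dosed with compound at multiple concentrations, and incubated 72 h at 37 degrees C; CellTiter-Glo is then added and luminescence read after 10 min.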
HT1080-NT tox = qHTS for induction of synthetic lethality in tumor cells producing 2HG: qHTS for the HT-1080-NT fibrosarcoma cell line; Potency, µM (top dose mostly 46.1 µM), usual class: cytotoxic; 1.6% of 360,000 active; HT-1080-NT fibrosarcoma viability, CellTiter-Glo ATP luminescence, 48 h;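 note: NT is the 2HG producing partner of a matched IDH1 knockdown line; nearly all actives have a fitted effect of over 55% in size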
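HT-1080-NT fibrosarcoma cells (2HG-overproducing), 750 cells/well in RPMI with 5% FBS, dosed after 2 h and incubated 48 h at 37C. CellTiter-Glo luminescence normalized to DMSO and no-cell wells; concentration-response curves fitted and classed.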
KB-3-1 cytotox = qHTS assay for MDR1-selective chemotherapeutics: Primary screen using the parental adenocarcinoma cell KB-3-1; KB-3-1 viability, CellTiter-Glo ATP luminescence, 72 h; Potency, µM (titrated, usually from 46.1 µM), most hits filed as cytotoxic; 1.4% of 400,000 active; AID 1347075, 2019; note: nearly all actives have a fitted effect of over 60% in size
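KB-3-1 parental drug-naive adenocarcinoma cells in DMEM/10% FBS, incubated 72 h at 37 C with pin-transferred compounds across a concentration series. Viability by CellTiter-Glo luminescence; concentration-response curves fitted after normalization.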
HT1080 IDH1KD tx = qHTS for induction of synthetic lethality in tumor cells producing 2HG: qHTS for the HT-1080-IDH1KD cell line; Potency, µM (doses to about 46.1 µM), hits mostly cytotoxic; HT-1080 IDH1 knockdown viability, ATP luminescence, 48 h; 2% of 360,000 active; AID 686971, 2013
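In this qHTS, HT-1080 cells depleted of IDH1 are exposed for 48 h at 37 °C to compound titrations. Toxicity is scored from CellTiter-Glo luminescence, with DMSO as full viability and medium alone as none.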
Each line names hits and unclear results; the compound was inactive in the other large screens. An excerpt weighted towards active compounds, which were near 5.7% of everything screened. Calls come from the whole dose curve; as a rule, active = well fitted curve in the direction sought with a large enough effect; inconclusive = small, poorly fitted or top-dose-only effect, or another doubt; inactive = no such curve, though single readings can be large; an effect the other way counts as inactive or inconclusive.

Cc1cccc(N2C(=O)CS(=O)(=O)C23C(=O)N(Cc2c(F)cccc2Cl)c2ccccc23)c1 (stereo unspecified)	KB-V1 MDR tox 5.8µM (no result: HT1080-NT tox, HT1080 IDH1KD tx)
COc1ccc(S(=O)(=O)c2cn(CC(=O)Nc3cc(C)ccc3C)c3ccccc3c2=O)cc1	none (no result: HT1080-NT tox, HT1080 IDH1KD tx)
O=c1[nH]c(CN2CCN(S(=O)(=O)/C=C/c3ccccc3)CC2)nc2ccccc12	none
COc1ccc(-n2c(C)cc(C(=O)Cn3nc(C(=O)O)c4ccccc4c3=O)c2C)cc1	KB-V1 MDR tox 14.6µM
CC(C)CCSc1cc(NCCO)c([N+](=O)[O-])c2nonc12	HT1080-NT tox inconclusive, HT1080 IDH1KD tx 18µM
O=C(CCc1ccc(S(=O)(=O)NCCc2ccccc2)cc1)Nc1ccc2c(c1)OCCO2	KB-V1 MDR tox 21µM
Cc1ccc(S(=O)(=O)N2CCN(c3nc(-c4ccc(CN5CCOCC5)s4)nc4ccccc34)CC2)cc1	KB-V1 MDR tox inconclusive (no result: HT1080-NT tox, HT1080 IDH1KD tx)
O=C(Cn1c(=O)n(-c2ccc(Cl)cc2)c(=O)c2sc3ccccc3c21)NC1CCCC1	none (no result: HT1080-NT tox, HT1080 IDH1KD tx)
CC(C)(C)c1ccc(-c2nnc(-c3ccccc3NC(=O)c3cccc(C(F)(F)F)c3)o2)cc1	KB-V1 MDR tox inconclusive (no result: HT1080-NT tox, HT1080 IDH1KD tx)
Cc1ccc(N(CC(=O)NC2CCCCCC2)S(=O)(=O)c2c(C)nn(C)c2C)cc1	KB-V1 MDR tox 9.2µM
COc1ccc(NS(=O)(=O)c2cc(NC(=O)c3ccc(F)cc3)ccc2OC)cc1	KB-V1 MDR tox inconclusive
CCCC(=O)NC(c1cccs1)c1cc([N+](=O)[O-])c2cccnc2c1O (stereo unspecified)	KB-V1 MDR tox inconclusive, KB-3-1 cytotox inconclusive, HT1080 IDH1KD tx inconclusive
CN(Cc1ccccc1)Cc1nc2c(c(=O)n(C)c(=O)n2C)n1Cc1ccccc1Cl	KB-V1 MDR tox 9.2µM
O=C(NCC1CCCCC1)C1CCCN(C(=O)NC2CCCCC2)C1 (stereo unspecified)	KB-V1 MDR tox 4.1µM, HT1080-NT tox inconclusive, KB-3-1 cytotox inconclusive
Cc1ccccc1-c1nn2c(=O)cc(CN3CCN(C(=O)c4ccccc4Br)CC3)nc2s1	none (no result: HT1080-NT tox, HT1080 IDH1KD tx)
CSc1cccc(CN2CCC(CO)(Cc3cccc(C(F)(F)F)c3)CC2)c1	KB-V1 MDR tox inconclusive, HT1080-NT tox 21µM, HT1080 IDH1KD tx 16µM
COc1cc2ccccc2cc1C(=O)N(CCN(C)C)c1nc2c(OC)ccc(OC)c2s1	HT1080-NT tox 16µM, KB-3-1 cytotox inconclusive, HT1080 IDH1KD tx inconclusive
CCc1c(C)sc2nc(C(C)C)nc(SCC(=O)N3CCc4ccccc4C3)c12	none
Cc1ccc(C(=O)C2CCN(CC(=O)Nc3nc(C)cs3)CC2)cc1	KB-V1 MDR tox 21µM
O=c1c2cc(Br)ccc2[nH]c(=S)n1Cc1ccccn1	KB-V1 MDR tox 16µM
CC(NC(=O)c1ccccc1NC(=O)CN1CCc2ccccc2C1)c1ccccc1 (stereo unspecified)	KB-V1 MDR tox 18.4µM, KB-3-1 cytotox inconclusive
Cc1ccc(C(=O)N2CCCCCC2)cc1S(=O)(=O)Nc1ccccc1	KB-V1 MDR tox inconclusive
Cc1ccc(S(=O)(=O)C(C#N)c2nc3ccccc3nc2N2CCCC2)cc1 (stereo unspecified)	KB-V1 MDR tox 18.4µM
O=C1CCC[C@@H]2[C@@H](Cc3ccccc3)[C@@H](Nc3ccccc3)C[C@@H]3CCN1[C@@H]32	KB-V1 MDR tox inconclusive (no result: HT1080-NT tox, HT1080 IDH1KD tx)
COC(=O)C[C@H]1CC[C@H](NC(=O)c2ccc(F)cc2)[C@@H](CO)O1	none
COC(=O)CCCn1c(C)cc(C(=O)CCl)c1C	HT1080-NT tox 20.6µM, HT1080 IDH1KD tx inconclusive
CCOc1ccc(C(=O)c2cn(Cc3ccccc3)c3c(F)cc(F)cc3c2=O)cc1	none (no result: HT1080-NT tox, HT1080 IDH1KD tx)
Cc1oc(-c2cccc(Cl)c2)nc1CN1CCCC(C(=O)NCCCN2CCOCC2)C1 (stereo unspecified)	KB-V1 MDR tox 13µM
CN(C)S(=O)(=O)c1ccc(NC(=S)NC(=O)C2CCC2)cc1	none
O=[N+]([O-])c1ccc2[nH]c(=S)sc2c1	KB-V1 MDR tox 11.6µM, HT1080-NT tox inconclusive, KB-3-1 cytotox inconclusive
CCC1CCCCN1CCCNC(=O)C1CCN(Cc2nc(-c3ccc(Cl)cc3)oc2C)CC1 (stereo unspecified)	HT1080-NT tox 18µM, KB-3-1 cytotox inconclusive, HT1080 IDH1KD tx inconclusive

Bioassay records (PubChem)
